Sampled rows, rich in hits. Any-hit rate of the full collection: about 19%.
DT40 TDP1 CPT – qHTS for Inhibitors of human tyrosyl-DNA phosphodiesterase 1 (TDP1): qHTS in cells in presence of CPT | chicken DT40 Tdp1-/-;hTDP1 cells + 20 nM CPT, ATP luminescence, 48 h | Potency, µM (series often up to 46.2 µM), for the others: top-dose activity change, negative = growth inhibition, hits mostly inhibitors | hit rate 12% among 420,000 | AID 686979, 2013; further: potency means the concentration at half of the fitted maximal effect; nearly all actives have a fitted effect of over 55% in size
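Chicken DT40 Tdp1-/- cells complemented with human TDP1, 400 cells/well, exposed to compounds plus 20 nM camptothecin for at least 48 h at 37 C; viability read as ATP content by CellTiter-Glo luminescence.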
HT1080-NT tox – qHTS for induction of synthetic lethality in tumor cells producing 2HG: qHTS for the HT-1080-NT fibrosarcoma cell line. HT-1080-NT fibrosarcoma viability, CellTiter-Glo ATP luminescence, 48 h. Potency, µM (highest dose often 46.1 µM), without a hit: top-dose activity, negative = less viability, hits mostly cytotoxic. hit rate 1.6% among 360,000. AID 686970, 2013;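 further: NT is the 2HG producing partner of a matched IDH1 knockdown line; potency means the concentration at half of the fitted maximal effect; 0% = DMSO-treated cells and -100% = media-only wells without cells; nearly all actives have a fitted effect of over 55% in size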
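HT-1080-NT fibrosarcoma cells (2HG-overproducing), 750 cells/well in RPMI with 5% FBS, dosed after 2 h and incubated 48 h at 37C. CellTiter-Glo luminescence normalized to DMSO and no-cell wells; concentration-response curves fitted and classed.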
IL1B secr inh – qHTS for Inhibitors of Inflammasome Signaling: IL-1-beta AlphaLISA Primary Screen; THP-1 LPS/ATP IL-1B secretion, AlphaLISA, 16 h; active compounds read low; activity change, % at 57.5 µM; hit rate 4.7% among 360,000; AID 743279, 2014; in the data active means activity change below about -50%; inconclusive means mostly about -30% to -49%
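THP-1 cells pretreated 1 hr with compounds (up to 57.5 uM final), then stimulated with LPS (250 ng/mL final) plus ATP (1.25 mM final); secreted IL-1B measured by AlphaLISA after 16 hr, decreased signal indicating inhibition.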
DT40 TDP1 no CPT – qHTS for Inhibitors of human tyrosyl-DNA phosphodiesterase 1 (TDP1): qHTS in cells in absence of CPT; DT40 Tdp1-/- hTDP1 cells, no CPT, ATP luminescence, 48 h; Potency, µM (titrated, usually from 46.2 µM), without a hit: at the highest dose activity change, negative = growth inhibition, usual class: inhibitors; hit rate 15% among 420,000; AID 686978, 2013; further: potency means the concentration at half of the fitted maximal effect; nearly all actives have a fitted effect of over 55% in size
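Compound effects on proliferation are scored in DT40 Tdp1-/-;hTDP1 cells in the absence of CPT. ATP levels (CellTiter-Glo luminescence) are recorded after a ≥48 hr, 37 °C incubation.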
HT1080 IDH1KD tx – qHTS for induction of synthetic lethality in tumor cells producing 2HG: qHTS for the HT-1080-IDH1KD cell line. HT-1080 IDH1 knockdown viability, ATP luminescence, 48 h. Potency, µM (doses to about 46.1 µM), without a hit: at the highest dose activity, negative = toxicity, usual class: cytotoxic. hit rate 2% among 360,000;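 further: potency means the concentration at half of the fitted maximal effect; 0% = DMSO wells and -100% = cell-free medium wells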
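IDH1KD HT-1080 cells, 750/well, RPMI + 5% FBS; compound pinned after 2 h settling; 48 h, 37 °C; CellTiter-Glo luminescence; % activity normalised to DMSO and no-cell wells; curves fitted, classed by r2 and efficacy.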
An asterisk follows results filed as active; ? = inconclusive; / = no result shown; [ ] = remark or other dose. Unless noted, the call rests on the fitted dose curve; in most records, active means well fitted curve in the direction sought with a large enough effect; inconclusive means small, poorly fitted or top-dose-only effect, or another doubt; inactive means no such curve, though single readings can be large; an effect the other way counts as inactive or inconclusive. Unless noted, on the % scale 0 is the no-effect control and ±100 the full control effect.

SMILES	DT40 TDP1 CPT	HT1080-NT tox	IL1B secr inh	DT40 TDP1 no CPT	HT1080 IDH1KD tx
CCCCNC(=O)O[C@@H]1C[C@@H]2CCN3C(=O)CCC[C@H]([C@H]1CC)[C@H]23	14µM*	15%	9	10µM*	13%
COc1ccc(-c2csc(NC(=O)CSCC(=O)Nc3cc(C)on3)n2)cc1	?	3%	17	23µM*	11%
CC[C@@H](C(=O)[C@@H](C)[C@@H](O)[C@H](C)CCc1ccc(C)c(O)c1C(=O)O)[C@H]1O[C@](CC)([C@H]2CC[C@](O)(CC)[C@H](C)O2)C[C@@H]1C	2.6µM*	1.6µM*	-92*	2.3µM*	6.5µM*
COc1ccc(-c2csc(NC(=O)c3ccoc3C)n2)cc1	-26%	20%	-23	12µM*	-29%
CCCCCCCCN1C(=O)[C@H](CC(=O)NCCCN2CCCC2=O)C[C@@]2(C(=O)OC)CC(C)(C)CC=C12	13µM*	?	-25	13µM*	?
Cn1c(S(=O)(=O)c2ccc([N+](=O)[O-])cc2)nc(Br)c1Br	21µM*	?	/	?	?
CC(C)n1ncc2c(C(=O)NCCOc3ccccc3F)cc(C3CC3)nc21	12µM*	-3%	-26	3.3µM*	-8%
Cc1cc(Cl)c(OCCOCCN2CCCC(C)C2)c(Br)c1 (stereo not given)	29µM*	18µM*	-15	16µM*	?
CCCCCCCCN1C(=O)[C@H](CC(=O)N2CCC(c3ccccc3)CC2)C[C@@]2(C(=O)OC)CCCCC=C12	?	-2%	-18	18µM*	-13%
COc1ccc(C(=O)Nc2cc(C(=O)c3ccccc3)c(C)oc2=O)cc1	13µM*	-3%	-11	10µM*	-2%
O=C(COc1ccc(CO)cc1)Nc1ccc(F)cc1	1%	4%	0	-18%	5%
COc1ccc(OC)c(NC(=O)c2nc(S(=O)(=O)Cc3ccccc3F)ncc2Cl)c1	1µM*	/	/	0.63µM*	/
O=[N+]([O-])c1ccc(-c2cnc(SCc3ccccc3Cl)[nH]2)cc1	3%	?	-8	-11%	?
C=CCNc1nc(Nc2ccc(OC)c(OC)c2)c2sc(-c3ccccc3)cc2n1	1.8µM*	5.2µM*	-108*	1.6µM*	5.8µM*
S=c1[nH]nc(C2CCCCC2)n1/N=C/C=C/c1ccccc1	26µM*	-8%	-25	?	-2%
COC(=O)[C@@H]1CCCN1C(=O)c1cc(NC(=O)c2ccccc2)cc2ncn(C3CCCC3)c12	-21%	/	/	-23%	/
C/C(=N\Nc1cc(Cl)nc(C)n1)c1ccccc1	?	4%	-16	-21%	1%
CCOc1cc(NC(=S)Nc2ccccc2)c(OCC)cc1NC(=O)c1ccccc1	18µM*	1%	-1	26µM*	0%
COc1ccc(CCNC(=O)c2ccc(CS(=O)(=O)c3ccc(Cl)cc3)o2)cc1OC	23µM*	-7%	?	16µM*	-29%
CCCCCc1cc(=O)oc2c(C(CCN3CCCC(C)C3)c3ccc(N(C)C)cc3)c(OC)cc(OC)c12 (stereo not given)	?	?	-26	23µM*	-25%
Cc1nc(COC(=O)c2c(C)nn(-c3ccccc3)c2C)cs1	-4%	-18%	-4	-14%	0%
CC(=O)Cn1c(CN2CCCC2)nc2ccccc2c1=O	8%	-2%	-1	-19%	-2%
c1ccc(CSc2ncnc3sccc23)cc1	3%	10%	0	11%	11%
CC(C)(C)OC(=O)N1CCN(C(=O)Nc2ccc3c(c2)OCCO3)CC1	4%	7%	-1	-19%	1%
S=C(N/N=C/c1ccco1)NC1CC2CCC1C2 (stereo not given)	?	0%	5	?	4%
SMILES	DT40 TDP1 CPT	HT1080-NT tox	IL1B secr inh	DT40 TDP1 no CPT	HT1080 IDH1KD tx
Cn1c(N)c(C(=O)CSc2nnc(NC3CCCCC3)s2)c(=O)n(C)c1=O	?	-5%	41	?	-4%
C[C@@H]1CCC2C(C)(C)C3CC21CC[C@@]3(C)O (stereo not given in full)	-2%[9.04 µM]	/	/	-4%[9.04 µM]	/
CNC(=O)c1c(NC(=O)Cc2coc3ccc(OC)cc23)sc2c1CCCC2	16µM*	/	/	21µM*	/
CCN(CC)c1nc2c(c(=O)[nH]c(=O)n2C)n1CCCc1ccccc1	?	-7%	-21	10µM*	-19%
O=C(N/N=C/c1ccc(Cl)cc1)c1sccc1OCc1ccc(F)cc1	1.2µM*	2.6µM*	78	1.3µM*	1.3µM*
CCC(=O)Nc1nc(C)c(-c2csc(Nc3ccc(C(=O)O)cc3)n2)s1	-1%	3%	0	-26%	9%
Cc1ccc(-c2nc(NCCN(C)C)c3ccccc3n2)cc1	-17%	?	-95*	?	21µM*
COC(=O)c1ccc(N2CCOCC2)c(NC(=O)c2ccc3c(c2)OCO3)c1	-5%	4%	-4	?	0%
CCOC(=O)c1oc2ccc(S(=O)(=O)Nc3ccc4c(c3)n(C)c(=O)n4C)cc2c1C	?	-1%	?	21µM*	-18%
Cc1cc(C)cc(C(=O)NCC(=O)N2CCN(C(c3ccccc3)c3ccccc3)CC2)c1	?	?	-11	18µM*	?
COc1ccc(S(=O)(=O)N2CCCCC2)cc1NC(=O)C1CC(=O)N(Cc2ccccc2)C1 (stereo not given)	-20%	2%	-16	-1%	-8%
CC(NC(=O)C1CCN(C(=O)c2ccc(F)cc2)CC1)c1ccc(-n2ccnc2)cc1 (stereo not given)	-3%	3%	-7	3%	7%
CC1=NN(C(N)=S)C(=O)C1N=Nc1ccc(Br)cc1 (stereo not given)	21µM*	-3%	1	?	-7%
Nc1ccc(C(=O)N/N=C/c2sc(N3CCOCC3)nc2-c2ccccc2)cc1	?	13%	-24	?	17%
COc1cccc(Cn2cnc(-c3ccccc3OC)c2-c2cccnc2)c1	?	?	-6	?	-7%
